# Where “and” joins values, the source holds several entries; their conditions need not be identical. Identical values can stand only once. The whole screen tested about 320,000 compounds, of which about 22,000 (6.9%) were called active. Inconclusive results (about 27%) are left out. What follows is part of a selection rich in actives, with near analogues and random picks from the rest. Values without a mark were called inactive. Calls follow the shape of the dose curve; as a rule, active = well fitted inhibition curve with a large enough effect; inconclusive = small, poorly fitted or top-dose-only effect, or another doubt; inactive = no such curve, though single readings can be large or run the other way.
# Assay: Primary qHTS for delayed death inhibitors of the malarial parasite plastid, 96 hour incubation
# Conditions: P. falciparum luciferase reporter growth; series mostly up to 28.7 µM; activity change, negative = inhibition: at the top concentration
# Procedure, shortened: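 96 h incubation, 37 C, 5% CO2, of luciferase-reporter P. falciparum-infected RBCs (2% hematocrit, 0.05% parasitemia final) with test compounds; endpoint luminescence.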
# % is scaled to controls: 0 for no effect and ±100 for the full control effect; potency is read from the fitted curve at half-maximal effect.
SMILES,Potency,"activity change, negative = inhibition"
CC(=O)Nc1cccc(NC(=O)CSc2nccn2Cc2ccc(F)cc2)c1,–,0%
CCOc1c(OC)cccc1C(=O)NCC1(c2ccccc2)CCCC1,–,8.63%
Cc1ccc(C(=O)N2CCCC(c3ccccc3)=N2)cc1,–,-22.4%
O=C(NC1CCN(C(=S)NCc2ccco2)CC1)c1ccc(F)cc1,2.94 µM (active),–
CCC(CC)c1nnc(NC(=O)/C=C/c2ccco2)s1,–,-13.8%
NC(=O)c1ccc(CN2CCC(Cc3ccccc3)CC2)cc1,–,-16.8%
O=C(CCn1c(=S)[nH]c2cc3c(cc2c1=O)OCO3)NCc1ccc(Cl)cc1,11.7 µM (active),–
Cc1ccc(F)cc1NC(=O)c1cccc(N(C)C)c1,11.7 µM (active),–
Cc1cc(=O)oc2c1ccc1ccccc12,–,5.33%
CC(=O)N1CCC(C(=O)OCc2ccc(Cl)cc2)(c2ccccc2)CC1,–,-22%
CCOC(=O)C1CCN(C(=O)Cn2nc(C)c3c(C)n(-c4ccccc4)nc3c2=O)CC1,–,62.5%
CC[N+]1(C)CCCC(OC(=O)C(O)(c2ccccc2)c2ccccc2)C1 (centres undefined),8.49 µM (active) and 10.4 µM (active),–
O=C(CSc1nnnn1C1CCCC1)N1CCCCC1,0.586 µM (active),–
O=C1CC2(CCN(C(=O)COc3ccc(F)cc3)CC2)Oc2ccccc21,–,-16.8%
NC(=O)C1CCN(C(=O)CC2C(=O)NCCN2Cc2cccc(Oc3ccccc3)c2)CC1 (centres undefined),–,2.05%
O=C(NCc1ccccc1Cl)C1CCN(S(=O)(=O)N2CCOCC2)CC1,–,4.74%
COc1ccccc1/C=C/C=N/NC(=O)CN1CCN(Cc2ccccc2)CC1,–,-12.1%
O=C(Oc1ccc(-c2nnco2)cc1)c1ccc(F)c(S(=O)(=O)N2CCOCC2)c1,–,-11.3%
CCOC(=O)c1c(CNCc2ccccc2F)c2sc(C)cc2n1C,–,-9.14%
CCOc1ncccc1C(=O)OCC(=O)c1c[nH]c2ccccc12,–,-114%
Cc1cccc(NC(=O)CCn2c(=O)oc3ccccc32)c1,–,-2.59%
CCc1nccn1CCC(=O)N1CCCC(N2CCN(c3ccccc3F)CC2)C1 (centres undefined),–,40.6%
O=C(Nc1cccc(Cl)c1N1CCOCC1)c1ccc2c(c1)OCCO2,–,47.9% [at 5.75 µM]
COc1ccc(-n2nc(C(=O)NCC(=O)N3CCC(C(N)=O)CC3)c3ccccc3c2=O)cc1OC,–,32%
O=C(c1ccco1)N1CCN(C(=O)C2CC(c3ccc(Cl)c(Cl)c3)=NO2)CC1 (centres undefined),5.86 µM (active),–

SMILES,Potency,"activity change, negative = inhibition"
Oc1c(C=Nc2cccc3nsnc23)ccc2ccccc12,–,0%
O=C(Nc1ccc(N2CCOCC2)c(Cl)c1)c1ccc(S(=O)(=O)N2CCOCC2)cc1,–,6.03%
COC(=O)C1CCCCN1C(=O)c1ccc(OC2CCN(C(C)=O)CC2)c(OC)c1 (centres undefined),11.7 µM (active),–
CCC(=O)c1ccc(OCC(=O)Nc2ccc(N3CCCCC3)cc2)cc1,–,-24.7%
COc1ccc(S(=O)(=O)N2CCOC2CNC(=O)C(=O)NCc2ccncc2)cc1OC (centres undefined),–,0.814%
CCOc1cc(/C=N/NC(=O)c2ccc(CSc3nncn3C)cc2)ccc1OCC(=O)N1CCOCC1,11.7 µM (active),–
NNC(=O)c1cccc(COCC(F)(F)C(F)F)c1,–,10.6%
O=C(NC1CCCCC1)N1CCc2[nH]c3ccccc3c2C1,8.28 µM (active),–
O=C(Cc1cccc2ccccc12)NCCC1=CCCCC1,–,0%
Cc1ccccc1NC(=O)Cc1nc(COC(=O)c2ccc(C(F)(F)F)cc2)cs1,–,19.2%
Cc1cc(OC(C)C(=O)Nc2ccc(S(=O)(=O)Nc3onc(C)c3C)cc2)cc(C)c1Cl (centres undefined),8.28 µM (active),–
O=C(C1=C[C@H](c2coc3ccccc3c2=O)C[C@H](OCc2ccc(CO)cc2)O1)N1CCN(Cc2ccccc2)CC1,5.86 µM (active),–
CCOC(=O)c1c(-c2ccccc2)oc2cc(Br)c(O)cc12,–,1.74%
COc1cccc(N(CC(=O)NC2CCCC2)C(=O)CCCC(=O)Nc2ccccn2)c1,–,-25.1%
O=C(COC(=O)c1ccccc1C(=O)N1CCN(c2ccccc2)CC1)NCc1ccccc1,–,-13.9%
CC1CCN(c2nc3c(c(=O)[nH]c(=O)n3C)n2CCCc2ccccc2)CC1,10.4 µM (active),–
Cc1onc(-c2ccccc2)c1C(=O)N=C(N)c1ccc(Cl)cc1,–,-3.39%
COC(=O)c1c(NC(=O)c2ccccc2F)sc2c1C(C(=O)OC)CC2 (centres undefined),–,1.77%
Cc1snc(SCc2c(F)cccc2Cl)c1C#N,–,7.68%
COc1ccccc1C(=O)NCCC(=O)NC1=NCCS1,–,-7.83%
CNc1nc(-c2ccccc2)cc(-c2ccccc2)n1,–,-21.4%
CN1CCN(CC(=O)Nc2sc3c(c2C#N)CCC(C(C)(C)C)C3)CC1 (centres undefined),–,4.93%
O=C(N/N=C/c1ccccn1)c1ccc(S(=O)(=O)N2CCCCCC2)cc1,–,1.52%
COc1cccc(CNS(=O)(=O)c2ccc3c(c2)CC(C)N3C(C)=O)c1 (centres undefined),10.4 µM (active),–
